Compound activity deposited in PubChem by National Center for Advancing Translational Sciences (NCATS).
IMPase Li cell – qHTS Assay for Identifying the Cell-Membrane Permeable IMPase Inhibitors: Potentiation with Lithium; CHO-M1 cells, IP1 TR-FRET (IP-One), carbachol + lithium; Potency, µM (titrated, usually from 59.4 µM), without a hit: at the highest dose activity, negative = IMPase inhibition, usual class: inhibitors; 210,000 tested, 0.35% active; AID 1457, 2008;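 also: IP1 builds up when IMPase is blocked and the TR-FRET signal falls; potency is read from the fitted curve at half-maximal effect; plate controls were basal vehicle for no effect and high inhibitor control for full effect; nearly all actives have a fitted effect of over 50% in size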
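IP1 accumulation measured by competitive TR-FRET in lysed CHO-M1 cells after 30 min compound exposure at 37C, with a small lithium addition to potentiate weak responses. Hill-equation AC50 from ratio and donor-channel data.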
HPGD inh – qHTS Assay for Inhibitors of HPGD (15-Hydroxyprostaglandin Dehydrogenase); 150,000 tested, 4.3% active; Potency, µM, without a hit: at the top dose activity change, negative = inhibition, actives largely listed as inhibitors; AID 894, 2007; purified HPGD, NADH fluorescence kinetic, PGE2 substrate; active = well fitted inhibition curve with a large enough effect, not every such curve was filed as active; inconclusive = small, poorly fitted or top-dose-only effect, or another doubt; inactive = no such curve, though single readings can be large or run the other way; also: potency is read from the fitted curve at half-maximal effect
Target sequence (P15428 whole entry, looked up): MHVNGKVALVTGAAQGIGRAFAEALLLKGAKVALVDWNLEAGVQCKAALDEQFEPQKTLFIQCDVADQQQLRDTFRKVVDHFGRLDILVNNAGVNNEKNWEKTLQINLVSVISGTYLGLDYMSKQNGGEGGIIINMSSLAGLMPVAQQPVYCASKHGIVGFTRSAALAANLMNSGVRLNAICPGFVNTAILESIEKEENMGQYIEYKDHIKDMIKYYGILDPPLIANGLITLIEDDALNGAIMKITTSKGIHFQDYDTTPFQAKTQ
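NADH formation kinetics: reaction with 30 uM PGE2 and 1 mM NAD+ (final), 20 nM enzyme, Tris-HCl pH 8 with Tween 20, after 15 min compound preincubation at room temperature. Fluorescence change, last versus first of five reads.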
IMPase inh – qHTS Assay for Identifying the Cell-Membrane Permeable IMPase Inhibitors; Inositol monophosphatase 1 (Rattus norvegicus), P97697; CHO-M1 cells, IP1 accumulation, HTRF TR-FRET ratio; 120,000 tested, under 10 active; inhibition (IP1 accumulation), % at 46.1 µM; active = well fitted curve in the direction sought with a large enough effect in the signal ratio, not every such curve was filed as active; inconclusive = small, poorly fitted or top-dose-only effect, or a change in a side signal; inactive = no such curve, though single readings can be large or run the other way; the % refers to the signal ratio;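 also: cells stimulated with carbachol in lithium chloride buffer; plate controls were DMSO basal wells for no effect and reference inhibitor wells for full effect; higher means more IMPase inhibition seen as more IP1 and lower FRET ratio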
Target sequence (P97697 whole entry, looked up): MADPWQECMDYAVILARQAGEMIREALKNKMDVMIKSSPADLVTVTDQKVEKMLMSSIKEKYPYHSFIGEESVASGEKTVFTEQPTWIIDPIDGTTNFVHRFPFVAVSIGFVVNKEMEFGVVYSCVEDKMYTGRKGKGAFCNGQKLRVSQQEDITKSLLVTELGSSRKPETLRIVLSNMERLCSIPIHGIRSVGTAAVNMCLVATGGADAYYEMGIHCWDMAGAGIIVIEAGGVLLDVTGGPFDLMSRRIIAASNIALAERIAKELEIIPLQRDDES
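In this qHTS, compounds (final up to 46 uM) act on CHO-M1 cells that are then activated through the M1 receptor with carbachol, in pH 7.4 buffer containing 50 mM LiCl, for 30 min. IP1 accumulation is quantified by the IP-One immunoassay.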
PNC inhibitor – High Content Assay for Compounds that inhibit the Assembly of the Perinucleolar Compartment | PC3M PTB-GFP, PNC prevalence imaging, 16 h; active compounds read low | activity change (PNC), negative = inhibition, % at 10 µM | 140,000 tested, 3.1% active | AID 2417, 2010;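 active = readout at or below -70, meaning at least 70% loss of cells showing the perinucleolar compartment, a nuclear body marking cancer cells; inconclusive = readout between -30 and a set limit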;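 also: plate controls were DMSO wells for no effect and camptothecin positive control wells for full effect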
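Compounds are pinned in duplicate onto adhered PC3M cells stably expressing GFP-tagged PTB and incubated 16 h at 37 C. Cells are then fixed, nuclei stained with Hoechst, and PNC-positive cells counted.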
ALOX12 inhib – qHTS Assay for Inhibitors of 12-hLO (12-human lipoxygenase); Potency, µM (highest dose often 57.1 µM), for inactives: top-dose activity change, negative = inhibition, usual class: inhibitors; 150,000 tested, 0.12% active; Polyunsaturated fatty acid lipoxygenase ALOX12 (Homo sapiens), P18054; purified 12-hLO, xylenol orange hydroperoxide absorbance; AID 1452, 2008; also: potency is read from the fitted curve at half-maximal effect; nearly all actives have a fitted effect of over 55% in size
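Lipoxygenase turnover measured by absorbance at 573 and 405 nm after Fe-XO development. Human 12hLO 150 nM, arachidonate 40 uM, pH 7.0 Hepes buffer with detergent; 15 min compound preincubation, 30 min reaction.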
ALDH1A1 block – qHTS Assay for Inhibitors of Aldehyde Dehydrogenase 1 (ALDH1A1); Aldehyde dehydrogenase 1A1 (Homo sapiens), P00352; Purified ALDH1A1, NADH fluorescence, propionaldehyde substrate; Potency, µM (doses to about 75.3 µM), inactives show at the highest dose activity, negative = inhibition, actives largely listed as inhibitors; 220,000 tested, 7.3% active; active = well fitted inhibition curve with a large enough effect, not every such curve was filed as active; inconclusive = small, poorly fitted or top-dose-only effect, or another doubt; inactive = no such curve, though single readings can be large or run the other way;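 also: potency is read from the fitted curve at half-maximal effect; plate controls were no enzyme wells and a reference inhibitor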
Active calls of the source: *; ? = inconclusive; nt = not tested or not shown; [ ] = dose if it differs, or a comment. Only some compounds are listed: those with a hit (about 11% of all), similar ones and a draw of the others. Unless noted, calls follow the shape of the dose curve; as a rule, active = well fitted curve in the direction sought with a large enough effect; inconclusive = small, poorly fitted or top-dose-only effect, or another doubt; inactive = no such curve, though single readings can be large; an effect the other way counts as inactive or inconclusive. Unless noted, % is scaled to controls: 0 for no effect and ±100 for the full control effect.

SMILES	IMPase Li cell	HPGD inh	IMPase inh	PNC inhibitor	ALOX12 inhib	ALDH1A1 block
O=c1c2[nH]c3ccc(Br)cc3c2ncn1CCCn1ccnc1	5.62µM*	?	-5.8	33.7	3.5%	?
CC[N+]1(CC)CC2CCC(C)(C1)C2(C)C (stereo not drawn)	-3.1%	nt	nt	nt	nt	5.6%
CCOCCCNS(=O)(=O)c1ccc(OC)c(Cl)c1Cl	6.8%	-14.4%	17.7	19.6	-1.4%	2.24µM*
CCOc1ccc(CCNC(=O)CSc2nn(-c3ccc(C)c(Cl)c3)c(=S)s2)cc1OCC	10µM*	-24.5%	?	?	-8.4%	28.2µM*
Cc1cccc(-c2nc(N3CCN(c4ccc(F)cc4)CC3)c3ccccc3n2)c1	nt	nt	-5.1	nt	nt	nt
CC(=O)Oc1ccc(N2C(=O)C3C4C=CC(O4)C3C2=O)cc1 (stereo not drawn)	-3.9%[38.3 µM]	31.6µM*	-0.7	3.1	-17.8%	0.447µM*
COCCNC(=O)CSc1nc2cc(OC)c(OC)cc2c(=O)n1CCc1ccc(S(N)(=O)=O)cc1	1.1%	nt	nt	nt	nt	-3.4%
CC1CCCCN1CCNC(=O)C1CCN(S(=O)(=O)c2cccc3cccnc23)CC1 (stereo not drawn)	44.1%[38.3 µM]	-9.2%	-13.2	-11.4	-2.3%	-2.2%
COc1ccc2ccccc2c1/C=N/O	-2.0%[38.3 µM]	7.08µM*	3.3	-108.2*	1.9%	-3.1%
COC(=O)c1sccc1NC(=O)COc1ccc(F)cc1Cl	-13.3%	nt	nt	nt	nt	8.9%
Cn1cc(-c2nc3cnc(N4CCOCC4)nc3n(CCC#N)c2=O)c2ccccc21	16.5%	nt	nt	nt	nt	13.9%
Cc1cccc(-n2c(=S)[nH]c3nc4c(cc3c2=O)COC(C)(C)C4)c1	nt	nt	nt	nt	nt	0.708µM*
Cc1ccc(OCCCCN2CCCC(C)C2)c([N+](=O)[O-])c1 (stereo not drawn)	10.2%	nt	nt	nt	nt	31.6µM*
COc1ccc(NC(=O)CN2C(=O)N(C)Cc3ccccc32)c(C)c1	9.0%	nt	nt	nt	nt	13.2%
Cc1ccccc1-c1cc2nc(-c3ccc([N+](=O)[O-])cc3)cc(=O)n2[nH]1	5.0%	nt	nt	nt	nt	-5.8%
CS(=O)(=O)c1cc([N+](=O)[O-])c(Sc2nc3ccccc3[nH]2)c([N+](=O)[O-])c1	60.6%[38.3 µM]	3.55µM*	26.4	?	?	8.91µM*
Cc1ccc(S(=O)(=O)N2CCN(Cc3cc(Br)ccc3O)CC2)cc1	nt	nt	3.7	nt	nt	nt
Cc1nc([N+](=O)[O-])c(Sc2nc3ccccc3[nH]2)n1Cc1ccccc1	0.1%	-4.1%	3.8	-20.2	-3.0%	-8.5%
Cc1ccc(S(=O)(=O)N2CCCCC2)cc1NC(=O)c1ccc2c(=O)n3c(nc2c1)CCCCC3	9.2%	-19.4%	nt	7.6	-1.2%	14.1µM*
O=C(CS(=O)(=O)c1ccccc1)NC1CCCCC1	4.6%	nt	nt	nt	nt	3.7%
CO[C@@H]1COC(=O)C/C=C\[C@@H](C)COC(=O)[C@H](COCc2ccccc2)NC(=O)C/C=C\[C@H]1C	nt	nt	nt	nt	nt	-9.9%[13.5 µM]
O=C(Cc1ccccc1)NC(=S)Nc1ccc2oc(-c3ccccc3)nc2c1	16.4%	?	-12.2	?	-2.4%	22.4µM*
CN(Cc1ccco1)c1ncnc2ccc(-c3cccc(NS(C)(=O)=O)c3)cc12	14.0%	nt	nt	nt	nt	9.3%
O=C(Nc1nnc(SCc2ccc(F)cc2)s1)C1CC(=O)N(c2ccc3c(c2)OCCO3)C1 (stereo not drawn)	4.6%	?	10.2	?	1.4%	-11.8%
Cc1ccc(NC(=O)CSc2ccc(-c3ccco3)nn2)c(C)c1	0.5%	nt	nt	nt	nt	?
SMILES	IMPase Li cell	HPGD inh	IMPase inh	PNC inhibitor	ALOX12 inhib	ALDH1A1 block
Cc1ccc(S(=O)(=O)NC(=O)Nc2ncn[nH]2)cc1	6.3%	-9.1%	nt	nt	8.0%[11.4 µM]	13.0%[13.5 µM]
Cc1cccc(NCCC(=O)c2ccc([N+](=O)[O-])cc2)c1C	5.5%	nt	nt	nt	nt	0.178µM*
N=c1c(C(=O)NC2CCCC2)cc2c(=O)n3ccccc3nc2n1C1CCCC1	-6.1%[38.3 µM]	?	5.2	92.2	31.6µM*	?
NC(=O)C1CCN(C(=O)c2ccc3c(=O)n(Cc4ccco4)c(SCC(=O)c4ccc(F)cc4)nc3c2)CC1	8.2%	nt	nt	nt	nt	?
CCN1C(=O)C(O)(CC(=O)c2c(C)coc2C)c2ccccc21 (stereo not drawn)	-7.3%	nt	nt	nt	nt	?
COc1ccccc1C1C([N+](=O)[O-])=CC([N+](=O)[O-])=CN1C (stereo not drawn)	4.1%	-10.0%	nt	?	-0.9%	12.6µM*
COc1ccc(CNC(=O)C/C(C)=N/NC(=O)C(c2ccccc2)c2ccccc2)cc1	-2.0%[38.3 µM]	-1.2%	-1.5	-20.7	-0.7%	22.4µM*
O=c1cc(N2CCNCC2)oc2c(-c3ccccc3)cccc12	21.5%	-12.7%	nt	nt	2.4%[0.00818 µM]	-10.1%
CC(C)Cn1c(SCC(=O)N2CCc3ccccc3C2)nc2cc(Cl)ccc2c1=O	12.8%	-6.7%	nt	1.4	-1.4%	10µM*
CC(=O)c1c(C)[nH]c(C(=O)N2CCc3ccccc3C2)c1C	-2.1%[38.3 µM]	17.8µM*	4.9	84.1	0.8%	0.2%
Cc1cc(=O)c2c(O)c(O)ccc2o1	-1.3%[38.3 µM]	-18.5%	11.4	-3.1	-24.5%	-6.9%
CCOc1ccc(CCNC(c2nnc(-c3ccccc3)o2)c2ccccc2Cl)cc1OCC (stereo not drawn)	nt	nt	14.7	nt	nt	nt
NC(=O)c1cc(Cc2ccccc2)sc1NC(=O)c1ccco1	-9.6%[38.3 µM]	28.2µM*	-9.6	?	-8.7%	17.8µM*
O=C(CCCN1C(=O)/C(=C\c2cccs2)SC1=S)Nc1ccc(C(=O)O)cc1	-4.4%	nt	nt	nt	nt	-7.7%
COC(=O)CC1Oc2cc3oc4c(c3cc2O1)C(=O)CC(C)(C)C4 (stereo not drawn)	-1.8%	25.1µM*	nt	nt	-0.7%	10µM*
COc1ccc(NC(=O)c2sc(SC)nc2N)cc1	-1.7%[38.3 µM]	-7.0%	13.4	3.0	-15.1%	-4.1%
CCCn1c(O)c(N=Nc2ccc3ccccc3n2)c2ccccc21	8.4%	-6.0%	nt	-115.0*	-0.7%	-13.4%
Nc1c(C(=O)Nc2ccc(Br)cc2)sc2nc(-c3ccco3)ccc12	11.2µM*	?	?	-15.9	?	?
COCCNc1nc(C)nc2c1nc(-c1ccccc1)n2CCCN1CCCCC1C (stereo not drawn)	8.0%	?	nt	nt	-9.1%	?
CCOC(=O)c1[nH]c2c(c1Cc1ccccc1OC)C(=O)CC(c1ccc(OCC)cc1)C2 (stereo not drawn)	nt	nt	-4.1	nt	nt	nt
CCCn1c(=O)c(C(=O)NNS(=O)(=O)c2ccc(Cl)cc2)c(O)c2ccccc21	1.2%	-19.5%	nt	12.1	-15.7%	31.6µM*
